PubChem BioAssay (NCATS)
Results filed as inconclusive are left out. Unmarked numbers belong to inactive results. Calls of active or inactive are those of the source. Calls follow the shape of the dose curve; as a rule, active = well fitted cell-killing curve with a large enough effect; inconclusive = small, poorly fitted or top-dose-only effect, or effect the other way; inactive = no such curve, though single readings can be large or run the other way.

assay: Quantitative High-Throughput drug screen in 47 multiple myeloma cell lines against the NCATS MIPE library collection: KMM1_JCRB cell viability assay (AID 1918960); details: KMM1 myeloma viability, CellTiter-Glo ATP luminescence, 48 h; series mostly up to 45.8 µM; viability (% of DMSO): at the top concentration; also: nearly all actives have a fitted effect of over 30% in size
Procedure, shortened: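 500 cells/well; MIPE 4.0 library pinned in; 48 h, 37 °C, 5% CO2; CellTiter-Glo ATP luminescence. Controls: DMSO = 100% viability, medium only = 0%.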
Potency is read from the fitted curve at half-maximal effect.

SMILES	viability (% of DMSO)	Potency
COc1cc(C=CC(=O)O)ccc1O	92.6%	
Cc1cccc(Nc2nc(N[C@@H]3CCCC[C@H]3N)ncc2C(N)=O)c1		16.6 µM (active)
C=C1[C@H](n2cnc3c(=O)[nH]c(N)nc32)C[C@H](O)[C@H]1CO		18.7 µM (active)
C[C@]12CC[C@@H]3c4ccc(O)cc4CC[C@H]3[C@H]1[C@@H](O)[C@@H](O)[C@H]2O	118%	
CC[C@H](C)n1cc(C)c2c(C(=O)NCc3c(C)cc(C)[nH]c3=O)cc(-c3ccc(N4CCNCC4)nc3)cc21	116%	
Cc1nc(NC(=O)N2CCC[C@@H]2C(N)=O)sc1-c1csc(C(C)(C)C)n1		1.05 µM (active)
CCOC(=O)[C@H]1O[C@H]1C(=O)N[C@@H](CC(C)C)C(=O)NCCC(C)C	106%	
OC(c1cc(C(F)(F)F)nc2c(C(F)(F)F)cccc12)C1CCCCN1 (centres undefined)		20.9 µM (active)
CN1CC(=O)NC1=NC(=O)Nc1cccc(Cl)c1		4.69 µM (active)
CCC(=O)NCC[C@@H]1CCc2ccc3c(c21)CCO3	114%	
CC1=C(CC(=O)O)c2cc(F)ccc2C1=Cc1ccc(S(C)=O)cc1 (centres undefined)		20.9 µM (active)
Oc1cc(O)cc(C=Cc2ccc(O)c(O)c2)c1		13.2 µM (active)
CSc1cccc(Nc2ncc3cc(-c4c(Cl)cccc4Cl)c(=O)n(C)c3n2)c1		0.059 µM (active)
O=C(NC[C@H](O)CO)c1ccncc1Nc1ccc(I)cc1F		6.62 µM (active)
Cc1ccc(NC(=O)Nc2cc(C(F)(F)F)ccc2F)cc1Nc1ccc2c(c1)NC(=O)C2=Cc1ccc[nH]1		5.9 µM (active)
CN1[C@H]2CC[C@H]1CC(OC(=O)c1c[nH]c3ccccc13)C2 (some centres undefined)	104%	
CO[C@H]1C=CO[C@@]2(C)Oc3c(C)c(O)c4c(O)c(c(C=NN5CCN(C)CC5)c(O)c4c3C2=O)NC(=O)C(C)=CC=C[C@H](C)[C@H](O)[C@@H](C)[C@@H](O)[C@@H](C)[C@H](OC(C)=O)[C@H]1C	104% [at 15.3 µM]	
CCC(=C(CC)c1ccc(O)cc1)c1ccc(O)cc1		18.7 µM (active)
Cc1c(-c2cccc3c(CCCOc4cccc5ccccc45)c(C(=O)O)n(Cc4cccnc4)c23)c(COc2ccc(N3CCN([S+](=O)([O-])N(C)C)CC3)cc2)nn1C	91.6%	
COc1ccnc(CS(=O)c2nc3ccc(OC(F)F)cc3[nH]2)c1OC (centres undefined)	89.9%	
C[C@@H]1CC=CC=CC=CC=C[C@@H](O[C@@H]2O[C@H](C)[C@@H](O)[C@H](N)[C@H]2O)C[C@@H]2O[C@](O)(C[C@@H](O)C[C@@H]3O[C@@H]3C=CC(=O)O1)C[C@H](O)[C@@H]2C(=O)O	110%	
O=C(O)Cc1cccc(OCCCN(Cc2cccc(C(F)(F)F)c2Cl)CC(c2ccccc2)c2ccccc2)c1	111%	
NC[C@H]1O[C@H](O[C@@H]2[C@@H](O)[C@@H](O[C@H]3O[C@H](CO)[C@@H](O)[C@H](N)[C@@H]3O)[C@H](N)C[C@@H]2N)[C@H](O)[C@@H](O)[C@H]1O	98.8%	
COc1nccc(-c2c(-c3ccc(F)cc3)ncn2C2CCC(O)CC2)n1 (centres undefined)	105%	
